Measurements from PubChem BioAssay.
“And” between values parts separate entries of the source, which are not always exact repeats. Equal entries are not always repeated. The source made the active and inactive calls.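 The calls were made as follows, unless noted: active = inhibition at or above 50% relative to wild type and mutant plate controls; inactive = inhibition below 50%.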

Key:
[1] = inhibitors of TNFa-induced NFkB p65 translocation, primary screen, imaging, HUVEC, MLSMR starter and 10KST1 sets (AID 438;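 active = inhibition above 20% together with a positive visual image hit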;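 also: compound added about 3h40 before a 20 min TNFalpha stimulation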;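 as to inhibition: signal is the nuclear over cytoplasmic p65 intensity ratio per well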); conditions: HUVEC TNFa-induced p65 nuclear translocation; cell count: measured here: nuclei count (cytotoxicity indicator), at 2.08 µM; inhibition: at 2 µM, stronger effect = higher value, 0% TNFa-plus-vehicle, 100% no-TNFa wells
[2] = reduction of polyQ htt aggregates in cells – imaging, exon1htt(103Q)mCFP cells, high-content imaging, primary screen (AID 483;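 active = visual image review flags a hit and inhibition of aggregation exceeds 20%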;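 also: compound exposure lasted 3 days before fixation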;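 as to nuclei count: percent of the per-plate median nuclei count of sample wells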); conditions: exon1htt(103Q)mCFP cell line, aggregate imaging, at 2 µM; inhibition of aggregation: stronger effect = higher value; nuclei count: measured here: cell count, toxicity
[3] = endothelial E-selectin expression blockers – imaging, HUVEC, immunofluorescence, MLSMR starter and 10KST1 sets, primary screen (AID 487;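 active = visually confirmed hit in the image check and inhibition above 20%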;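 as to inhibition: signal is fraction of cell area covered by stained E-selectin grains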;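 as to nuclei count: 100% = median nuclei count of all wells on the same plate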); conditions: HUVEC TNFalpha-induced E-selectin immunofluorescence imaging, at 2 µM; inhibition: stronger effect = higher value; nuclei count: measured here: cell number, toxicity
[4] = Primary imaging screen for DUSP6 inhibitors that restore phospho-Erk in transfected HeLa cells, chemical complementation (AID 609;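 active = compounds giving at least 50% inhibition in the cell-based MKP-3 phosphatase rescue imaging test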;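 as to inhibition: phospho-Erk level distribution per well compared with pooled transfected vehicle control wells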); conditions: HeLa MKP-3 transfected, phospho-Erk imaging KS statistic, at 10 µM, cells stimulated with TPA for 15 min
[5] = biological target: Dual specificity protein phosphatase 6 (Homo sapiens) (UniProt Q16828); assay: as above; conditions: HeLa MKP-3 transfected, phospho-Erk imaging KS statistic; at 10 µM; stronger effect = higher value; cells stimulated with TPA for 15 min
[6] = biological target: Voltage-gated potassium channel subunit beta-2 (Rattus norvegicus) (UniProt P62483); assay: inhibitors of rat Kvbeta2 reductase activity – biochemical, NADPH fluorescence, primary screen (AID 622;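 active = fluorescence slope higher than the sample average by over 3 SD, cut at about -0.22 in these data, passing the limit was not always enough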;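 also: slope of raw intensity against log time taken from 70 to 1610 s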); conditions: recombinant KvBeta, 4-cyanobenzaldehyde reduction, at 10 µM, stronger effect = higher value
[7] = biological target: Voltage-gated potassium channel subunit beta-2 (Rattus norvegicus) (UniProt P62483); assay: enhancers of rat Kvbeta2 NADPH turnover – biochemical, NADPH fluorescence, primary screen (AID 623;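 active = NADPH fluorescence slope more negative than the mean of all samples by about 3 SD, 99.7% confidence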;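 also: fluorescence intensity change per second fitted from 20 to 320 s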); conditions: Recombinant KvBeta, NADPH fluorescence decrease slope, 10 min; at 10 µM; stronger effect = lower value
[8] = biological target: Muscarinic acetylcholine receptor M4 (Homo sapiens) (UniProt P08173); assay: M4-linked GIRK flux change, two-sided – cell-based, HEK293 M4/GIRK, thallium flux, BTC-AM, M4 allosteric agonist project, primary screen (AID 625;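 active = fluorescence slope after compound addition differing from the mean of all tested samples at 99.7% confidence, mostly higher but some lower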;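 also: thallium influx through GIRK channels coupled to M4 in HEK293 cells with BTC-AM dye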); conditions: at 10 µM, actives lie on both sides
[9] = inhibitors of larval lipid processing in zebrafish, primary screen, whole organism, PED6 fluorescence, gall bladder and intestine (AID 686;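 active = a full or partial loss of lipid-probe fluorescence in the fish gall bladder, intestine or both, judged by eye; inactive = no fluorescence loss, or compound toxic to the fish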;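 also: larvae 5 to 7 days old with five fish per well; signal comes from phospholipase A2 cleavage of quenched PED6 carried via bile; overnight exposure to compound and PED6 before scoring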); conditions: Zebrafish larvae PED6 lipid processing, fluorescence scoring; screened at 20 µM (by protocol)
[10] = loss of swimming-algae plug formation – whole organism, Chlamydomonas reinhardtii, WT vs cilia-less mutant, absorbance, 96-well, primary screen (AID 463189); conditions: Chlamydomonas reinhardtii gravitaxis, OD600 absorbance, 2 days; at 10 µM; stronger effect = higher value;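 also: 0% = wild type cc124 cells in DMSO and 100% = ciliumless bld1 mutant cells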
[11] = blockers of RIG-like receptor reporter activation – cell-based, Sendai virus stimulus, luciferase, 10K MLSCN set, TLR/RLR signaling modifier project, primary screen (AID 602276;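 active = inhibition at or above 50% at 10 µM; inactive = inhibition below 50%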;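 also: firefly luciferase from ISG56 promoter only with Renilla not read in this screen; 0% = Sendai virus plus DMSO and 100% = medium plus DMSO without virus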); conditions: HEK293 RL24 IRF3 luciferase reporter, at 10 µM, stronger effect = higher value
[12] = TLR3 IRF3 reporter activation blockers – cell-based, poly I:C stimulus, luciferase, 10K MLSCN set, primary screen (AID 602277;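 active = inhibition of the reporter signal at or above 50%; inactive = inhibition below 50%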); conditions: HEK293-TLR3 RL24 IRF3 luciferase reporter, at 10 µM, stronger effect = higher value
[13] = biological target: Alpha-2C adrenergic receptor (Homo sapiens) (UniProt P18825); assay: compounds altering alpha2C-coupled GIRK flux – cell-based, HEK293 alpha2C/GIRK1/2, thallium flux, primary screen (AID 624;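 active = fluorescence slope after compound addition differing from the mean of all screened samples at 99.7% confidence, in either direction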;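 also: slope of fluorescence ratio to pre-addition baseline per second over 15 to 24 s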); conditions: thallium flux BTC fluorescence, at 10 µM, actives lie on both sides
[14] = measured here: cell density z-score
[15] = measured here: nuclear c-Myc green intensity z-score
[16] = measured here: nuclear pErk red intensity z-score, stronger effect = higher value

Chain of Alpha-2C adrenergic receptor (Homo sapiens) (P18825 whole entry, looked up): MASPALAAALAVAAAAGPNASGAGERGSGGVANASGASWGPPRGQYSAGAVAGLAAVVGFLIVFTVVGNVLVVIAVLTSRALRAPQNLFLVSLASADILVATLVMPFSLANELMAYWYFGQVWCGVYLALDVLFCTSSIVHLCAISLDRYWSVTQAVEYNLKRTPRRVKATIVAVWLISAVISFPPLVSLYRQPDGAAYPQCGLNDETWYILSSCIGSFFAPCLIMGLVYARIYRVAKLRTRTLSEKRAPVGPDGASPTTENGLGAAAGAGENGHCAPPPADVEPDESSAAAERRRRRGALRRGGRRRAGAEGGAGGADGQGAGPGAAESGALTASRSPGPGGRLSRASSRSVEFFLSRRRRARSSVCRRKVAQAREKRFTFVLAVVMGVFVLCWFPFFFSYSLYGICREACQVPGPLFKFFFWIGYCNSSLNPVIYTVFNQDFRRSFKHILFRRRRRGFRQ
Chain of Muscarinic acetylcholine receptor M4 (Homo sapiens) (P08173 whole entry, looked up): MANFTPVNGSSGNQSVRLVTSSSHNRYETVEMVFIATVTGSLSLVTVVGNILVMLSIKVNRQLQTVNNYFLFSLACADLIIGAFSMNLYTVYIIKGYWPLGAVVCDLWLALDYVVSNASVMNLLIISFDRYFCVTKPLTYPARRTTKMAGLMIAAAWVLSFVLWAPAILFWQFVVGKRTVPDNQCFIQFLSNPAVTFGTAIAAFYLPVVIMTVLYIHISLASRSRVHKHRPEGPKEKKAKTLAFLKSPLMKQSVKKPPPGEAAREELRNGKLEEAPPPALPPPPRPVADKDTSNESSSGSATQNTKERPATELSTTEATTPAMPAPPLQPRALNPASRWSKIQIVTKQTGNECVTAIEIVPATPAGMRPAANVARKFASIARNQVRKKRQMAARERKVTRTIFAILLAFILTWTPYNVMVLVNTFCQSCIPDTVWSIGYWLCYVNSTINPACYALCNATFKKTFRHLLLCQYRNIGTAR
Chain of Dual specificity protein phosphatase 6 (Homo sapiens) (Q16828 whole entry, looked up): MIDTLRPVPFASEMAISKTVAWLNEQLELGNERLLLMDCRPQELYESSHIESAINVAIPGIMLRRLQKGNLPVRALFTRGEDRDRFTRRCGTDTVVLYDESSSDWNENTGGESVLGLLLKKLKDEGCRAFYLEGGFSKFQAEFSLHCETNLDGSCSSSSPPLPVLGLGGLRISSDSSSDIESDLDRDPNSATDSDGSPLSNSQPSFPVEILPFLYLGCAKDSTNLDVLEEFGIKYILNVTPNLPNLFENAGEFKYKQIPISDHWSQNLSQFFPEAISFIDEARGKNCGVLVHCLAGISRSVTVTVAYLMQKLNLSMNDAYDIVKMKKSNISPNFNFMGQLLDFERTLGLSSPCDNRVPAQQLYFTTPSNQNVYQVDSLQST
Chain of Voltage-gated potassium channel subunit beta-2 (Rattus norvegicus) (P62483 whole entry, looked up): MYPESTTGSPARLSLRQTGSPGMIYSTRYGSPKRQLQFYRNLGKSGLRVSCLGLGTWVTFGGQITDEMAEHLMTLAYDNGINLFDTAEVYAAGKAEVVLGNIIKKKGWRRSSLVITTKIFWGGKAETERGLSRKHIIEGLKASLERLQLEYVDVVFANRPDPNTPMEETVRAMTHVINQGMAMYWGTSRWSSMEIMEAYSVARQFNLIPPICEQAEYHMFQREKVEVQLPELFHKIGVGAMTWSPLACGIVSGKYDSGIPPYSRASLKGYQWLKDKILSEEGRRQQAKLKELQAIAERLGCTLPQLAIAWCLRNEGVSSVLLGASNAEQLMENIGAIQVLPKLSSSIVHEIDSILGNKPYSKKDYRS

SMILES	cell count [1]	inhibition [1]	inhibition of aggregation [2]	nuclei count [2] [%]	inhibition [3]	nuclei count [3] [%]	z-score [4, 14]	z-score [4, 15]	z-score [4, 16]	inhibition [5]	fluorescence slope [6]	NADPH fluorescence slope [7]	fluorescence slope [8]	outcome [9]	inhibition [10]	inhibition [11]	inhibition [12]	slope [13]
c1ccc(CN2CCN(c3ncnc4c3[nH]c3ccccc34)CC2)cc1	599	-13.1% (inactive)	10.3% (inactive)	94.4	-47.4% (inactive)	137	0.378	-1.18	-0.208	13.4% (inactive)	-0.381 (inactive)	-2.8e-05 (inactive)	0.00594 (inactive)	active; weak signal in intestine only	21.2% (inactive)	1.57% (inactive)	-46.7% (inactive)	
CCOc1ccccc1N1CCN(c2nc3ccccc3nc2C(C#N)C(=O)OC)CC1 (configuration not stated)	535	0.2% (inactive)	-3.8% (inactive)	106	-43.1% (inactive)	102	-0.286	0.234	1.2	-9.53% (inactive)	-0.501 (inactive)	-7e-05 (inactive)	0.00534 (inactive)	inactive	-13.8% (inactive)	10.2% (inactive)	16.1% (inactive)	
CCCCOc1ccccc1C(=O)NCCCC(=O)O	531	-3.8% (inactive)	-44.1% (inactive)	119	-66.7% (inactive)	134	-0.714	1.18	1.54	-6.59% (inactive)	-0.439 (inactive)	-0.000111 (inactive)	0.00573 (inactive)	active; weak signal in gallbladder and intestine	20.4% (inactive)	12.9% (inactive)	17.2% (inactive)	
CCOC(=O)c1ccc2nc(NC(NC(C)=O)(C(=O)OC)C(F)(F)F)sc2c1 (configuration not stated)	520	-8.2% (inactive)	-4% (inactive)	93.1	-23.9% (inactive)	130	1.37	-0.549	-0.534	9.42% (inactive)	-0.458 (inactive)	-9.4e-05 (inactive)	0.00434 (inactive)	inactive	-10.3% (inactive)	133% (active)	99% (active)	
COc1ccc(/C(O)=C2/C(=O)C(=O)N(CCCN(C)C)C2c2ccco2)cc1Cl (configuration not stated)	697	-3.7% (inactive)	-6.2% (inactive)	110	-9% (inactive)	134	0.269	-1.33	-0.259	6.04% (inactive)	-0.426 (inactive)	-4.3e-05 (inactive)	0.00515 (inactive)	inactive	14.2% (inactive)	-5.81% (inactive)	-1.63% (inactive)	
CCOc1c(C)cc2[nH]c(CCC(=O)O)nc2c1C	445	0.7% (inactive)	8.3% (inactive)	97.7	-40.3% (inactive)	116	1.23	-1.62	-1.73	7.42% (inactive)	-0.491 (inactive)	-3.6e-05 (inactive)	0.00428 (inactive)	inactive	21.6% (inactive)	8.15% (inactive)	8.77% (inactive)	
CCOC(=O)C1(C(=O)OCC)C(c2ccccc2)CC(O)N1C(C)=O (configuration not stated)	820	-8.8% (inactive)	-55.9% (inactive)	103	-65.8% (inactive)	126	-0.838	1.16	-0.266	32.3% (inactive)	-0.351 (inactive)	-2.6e-05 (inactive)	0.00504 (inactive)	inactive	33.6% (inactive)	15% (inactive)	22.6% (inactive)	
Cc1ccc(C2C3CN(C(C)C)CC=C3C(C#N)=C(N)C2(C#N)C#N)cc1 (configuration not stated)	620	0.1% (inactive)		99.1	-85.5% (inactive)	145	1.72	2.35	0.446	70.4% (inactive)	-0.33 (inactive)	-1.4e-05 (inactive)		inactive	8.92% (inactive)	22.9% (inactive)	22.3% (inactive)	-0.00688 (active)
O=C(O)c1cc(=O)cc(C(=O)O)[nH]1	482	1.8% (inactive)	0.2% (inactive)	98	-58.7% (inactive)	188					-0.603 (inactive)	-2e-06 (inactive)	0.00559 (inactive)		3.81% (inactive)	13.7% (inactive)	20.1% (inactive)	
CCC(=O)O[C@@H]1CC(=O)O[C@H](C)CC=CC=C[C@@H](O)[C@H](C)C[C@H](CC=O)[C@H](O[C@H]2O[C@H](C)[C@@H](O[C@H]3C[C@@](C)(O)[C@@H](OC(=O)CC)[C@H](C)O3)[C@H](N(C)C)[C@H]2O)[C@H]1OC	725	-0.7% (inactive)			-105% (inactive)	120	-0.528	-0.404	-1.92	11.3% (inactive)	-0.525 (inactive)	-4.8e-05 (inactive)		inactive	66.6% (active)	-13.3% (inactive)	-27.4% (inactive)	0.00447 (inactive)
COc1cc2nc(N3CCN(C(=O)c4ccco4)CC3)nc(N)c2cc1OC	679	3% (inactive)			-130% (inactive)	128	1.25	-0.94	-1.9	9.37% (inactive)	-0.4 (inactive)	-1.8e-05 (inactive)		inactive	-2.52% (inactive)	-4.12% (inactive)	19.3% (inactive)	0.00375 (inactive)
Cc1cc(C)n(S(=O)(=O)Cc2ccccc2)n1	495	0.8% (inactive)	-5.2% (inactive)	100	-49.2% (inactive)	105					-0.531 (inactive)	-1.7e-05 (inactive)		inactive	-10% (inactive)	15% (inactive)	14.8% (inactive)	0.00447 (inactive)
CNCCCN1c2ccccc2CCc2ccccc21	539	-8.9% (inactive)			-27% (inactive)	118	-1.38	-0.202	2.91	15.3% (inactive)	-0.533 (inactive)	-5.3e-05 (inactive)		inactive	-1.03% (inactive) and 0.865% (inactive)	0.658% (inactive)	24.2% (inactive)	0.00468 (inactive)
O=C(O)c1cc(=O)c2c(OCC(O)COc3cccc4oc(C(=O)O)cc(=O)c34)cccc2o1	472	-2.9% (inactive)			-78.3% (inactive)	106	-1.42	1.02	-0.69	5.42% (inactive)	-0.505 (inactive)	-6.1e-05 (inactive)		inactive	-9.3% (inactive)	13.2% (inactive)	13.9% (inactive)	0.0051 (inactive)
CN1CCN(C2=Nc3ccccc3Oc3ccc(Cl)cc32)CC1	536	-3.1% (inactive)	-4.5% (inactive)	91.8	-3.4% (inactive)	105	-0.87	0.672	-0.787	14.6% (inactive)	-0.437 (inactive)	-4.1e-05 (inactive)		inactive; toxic	27.3% (inactive) and 39.2% (inactive)	13.8% (inactive)	41.9% (inactive)	
O=S(=O)(c1cccc2cnccc12)N1CCCNCC1	401	4.2% (inactive)			-37.4% (inactive)	120	-0.577	0.628	-2.35	21.2% (inactive)	-0.463 (inactive)	-6.3e-05 (inactive)			0.327% (inactive)	18.3% (inactive)	29.9% (inactive)	0.00448 (inactive)
COc1ccccc1Nc1ncnc2c1cnn2-c1cccc(C)c1	398	-11% (inactive)	23.4% (inactive)	92.4	-38.9% (inactive)	133	-0.0649	-0.454	0.131	-2.59% (inactive)	-0.356 (inactive)	-3.8e-05 (inactive)	0.00739 (inactive)	inactive	4.11% (inactive)	-27.1% (inactive)	-52.1% (inactive)	
CCCn1c(=O)[nH]c(=O)c2[nH]cnc21	615	-1.8% (inactive)			-98.8% (inactive)	137	2.73	-1.33	0.0338	19% (inactive)	-0.494 (inactive)	-7.3e-05 (inactive)		inactive	4.71% (inactive) and 14.1% (inactive)	18.8% (inactive)	33.6% (inactive)	0.00482 (inactive)
